The values below come from the supplement of paper PMC4166925.

± gives the standard deviation of the averaged measurements. Over roughly 33,000 sequences, “E-score (dimensionless, -0.5 to 0.5)” has its median near -0.049; the highest 2% begin near 0.37. The sample holds the highest values, similar sequences and a random draw of the others, so the mix is not that of the screen.

This test deals with T1, PmTbr T-box DNA-binding domain (GST fusion).
T1 sequence: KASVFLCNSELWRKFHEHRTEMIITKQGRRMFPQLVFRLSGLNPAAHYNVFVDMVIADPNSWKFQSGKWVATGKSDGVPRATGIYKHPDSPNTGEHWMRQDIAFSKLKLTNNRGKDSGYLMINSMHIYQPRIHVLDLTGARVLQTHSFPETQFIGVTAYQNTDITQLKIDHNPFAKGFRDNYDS
Description: PBM E-score of 8-mer (E-score (dimensionless, -0.5 to 0.5)); Tbr is Tbrain of the sea star Patiria miniata (Pm) or the sea urchin Strongylocentrotus purpuratus (Sp); higher = stronger binding preference. The conditions noted are these: the construct has about 5 more residues each side. The essentials:
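Expression of GST-fused Tbr T-box DNA-binding domains, each holding the full T-box plus roughly five flanking residues, was carried out in BL21 E. coli at 20 °C, with purification by glutathione affinity chromatography. Universal Agilent arrays made double-stranded by primer extension were incubated with the protein at 200 nM in PBS (pH 7.5), then scanned and quantified. All ungapped 8-mers were scored from probe intensities, and each received an enrichment E-score from the Universal PBM Analysis Suite, averaged over duplicate arrays.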
For the sequence ATCCCCAA, the “PBM E-score of 8-mer” value was -0.227 ± 0.063.

As for AGCTGCCA, the “PBM E-score of 8-mer” value turned out to be 0.18 ± 0.026.

As to CGCTTGAG, the “PBM E-score of 8-mer” value is -0.0499 ± 0.011.

For the sequence GTGTTATA, the “PBM E-score of 8-mer” value was found to be 0.426 ± 0.013.

Turning to CCTCGCAG, the “PBM E-score of 8-mer” value worked out at 0.0735 ± 0.061.

In the case of AGTGACAT, the “PBM E-score of 8-mer” value is 0.309 ± 0.017.

Turning to CACACCCG, the “PBM E-score of 8-mer” value was 0.426 ± 0.019.

For ACTTTTAC, the “PBM E-score of 8-mer” value stood at -0.0251 ± 0.02.

With GGGTTCGA, the “PBM E-score of 8-mer” value is -0.0834 ± 0.013.

Consider TACTACGA, for which the “PBM E-score of 8-mer” value was 0.0382 ± 0.023.

In the case of AACACCCC, the “PBM E-score of 8-mer” value was 0.433 ± 0.0072.

For AAGTGTAT, the “PBM E-score of 8-mer” value turned out to be 0.019 ± 0.037.

For the sequence ATTTCGCC, the “PBM E-score of 8-mer” value was -0.0762 ± 0.14.

As for AGCTGTCA, the “PBM E-score of 8-mer” value is 0.3661 ± 0.003.

Consider CACACATA, for which the “PBM E-score of 8-mer” value is 0.365 ± 0.021.

Take ATGACGAA: the “PBM E-score of 8-mer” value was found to be -0.065 ± 0.04.

As for ACATCACT, the “PBM E-score of 8-mer” value is 0.0297 ± 0.063.

On to AAGTGCGC, for which the “PBM E-score of 8-mer” value is 0.138 ± 0.026.

On to AGCGTGTC, for which the “PBM E-score of 8-mer” value is 0.174 ± 0.034.

For the sequence CTTTCGCA, the “PBM E-score of 8-mer” value stood at 0.411 ± 0.015.

CCACTTAG: the “PBM E-score of 8-mer” value was -0.0105 ± 0.01.

Turning to AGAACGAG, the “PBM E-score of 8-mer” value is -0.0902 ± 0.0033.

Consider GTGAAACA, for which the “PBM E-score of 8-mer” value was 0.188 ± 0.036.

As to AGGCGTGA, the “PBM E-score of 8-mer” value is 0.4805 ± 0.00059.

Regarding CTACAGAG, the “PBM E-score of 8-mer” value is -0.187 ± 0.022.

As for CAGTCCTC, the “PBM E-score of 8-mer” value worked out at -0.118 ± 0.032.

On to TTAGTAAA, for which the “PBM E-score of 8-mer” value is -0.0101 ± 0.081.

With ATGTTAGA, the “PBM E-score of 8-mer” value was -0.236 ± 0.027.

Turning to CCGTCACA, the “PBM E-score of 8-mer” value is 0.325 ± 0.024.

On to GGGGGTCA, for which the “PBM E-score of 8-mer” value was -0.0111 ± 0.17.

On to ATCCACAG, for which the “PBM E-score of 8-mer” value was -0.0977 ± 0.018.

Turning to CAAGTGAC, the “PBM E-score of 8-mer” value came out at 0.325 ± 0.021.

CCACTTTC: the “PBM E-score of 8-mer” value was 0.104 ± 0.06.

Regarding CGACCAAC, the “PBM E-score of 8-mer” value is 0.00547 ± 0.043.

As for AAACACCT, the “PBM E-score of 8-mer” value was 0.4565 ± 0.0016.

For AGGTGATC, the “PBM E-score of 8-mer” value is 0.219 ± 0.0025.

As for GGGTGAGA, the “PBM E-score of 8-mer” value was 0.406 ± 0.009.

Regarding GCTGTTAC, the “PBM E-score of 8-mer” value was determined as 0.0246 ± 0.042.

Regarding TGACCTCA, the “PBM E-score of 8-mer” value is 0.0125 ± 0.0081.

As to GGGTGGTA, the “PBM E-score of 8-mer” value is 0.121 ± 0.07.

Regarding CGCTTTCA, the “PBM E-score of 8-mer” value turned out to be 0.0848 ± 0.014.

Turning to GCGTGCTA, the “PBM E-score of 8-mer” value stood at 0.261 ± 0.0046.

As to AAAGGTCC, the “PBM E-score of 8-mer” value was 0.011 ± 0.046.

On to AGTGTGTG, for which the “PBM E-score of 8-mer” value was 0.338 ± 0.021.

GTAGGTGA: the “PBM E-score of 8-mer” value was 0.397 ± 0.02.

For the sequence AACTTGCG, the “PBM E-score of 8-mer” value was 0.137 ± 0.02.

As for GCGTGTAA, the “PBM E-score of 8-mer” value was found to be 0.0292 ± 0.033.

For the sequence AACCTATC, the “PBM E-score of 8-mer” value worked out at -0.165 ± 0.17.

Regarding ATGCAATA, the “PBM E-score of 8-mer” value was -0.341 ± 0.0082.

In the case of GCCCACTA, the “PBM E-score of 8-mer” value was determined as -0.0431 ± 0.011.

Regarding AAACTATC, the “PBM E-score of 8-mer” value was -0.215 ± 0.063.

AGACACCG: the “PBM E-score of 8-mer” value was determined as 0.185 ± 0.012.

CGAGGCCC: the “PBM E-score of 8-mer” value worked out at -0.297 ± 0.064.

For the sequence CGTTGACC, the “PBM E-score of 8-mer” value is 0.0227 ± 0.075.

In the case of AGGCGCGC, the “PBM E-score of 8-mer” value amounted to 0.152 ± 0.021.

For the sequence GGTGTTAA, the “PBM E-score of 8-mer” value was found to be 0.479 ± 0.0049.

For the sequence CATCACAC, the “PBM E-score of 8-mer” value was found to be 0.4576 ± 0.0032.

Regarding AGGTGGCC, the “PBM E-score of 8-mer” value is 0.0319 ± 0.077.

In the case of ACTGTCAG, the “PBM E-score of 8-mer” value turned out to be 0.129 ± 0.034.

Turning to AGCAGGGA, the “PBM E-score of 8-mer” value is 0.00886 ± 0.045.

For TTGCGAAA, the “PBM E-score of 8-mer” value came to 0.349 ± 0.034.

For the sequence ACGAGAAC, the “PBM E-score of 8-mer” value is 0.0117 ± 0.058.

On to AGATACTC, for which the “PBM E-score of 8-mer” value came out at -0.119 ± 0.09.

Consider ACAACGCA, for which the “PBM E-score of 8-mer” value is 0.105 ± 0.03.

Take ACAACTGA: the “PBM E-score of 8-mer” value turned out to be 0.172 ± 0.019.

On to CTGACATC, for which the “PBM E-score of 8-mer” value stood at -0.0976 ± 0.035.

On to CGAGTGTC, for which the “PBM E-score of 8-mer” value came to 0.294 ± 0.018.

On to GGGTGCAA, for which the “PBM E-score of 8-mer” value was 0.31 ± 0.0046.

Turning to CGGGTGTC, the “PBM E-score of 8-mer” value is 0.4001 ± 0.002.

Turning to ATTTCACA, the “PBM E-score of 8-mer” value was determined as 0.426 ± 0.013.

Regarding CGGTGTAA, the “PBM E-score of 8-mer” value came to 0.131 ± 0.037.

On to AGGTGGTC, for which the “PBM E-score of 8-mer” value worked out at -0.0579 ± 0.012.

As to ACACTTTC, the “PBM E-score of 8-mer” value amounted to 0.408 ± 0.0072.

For CTCACACA, the “PBM E-score of 8-mer” value was 0.41 ± 0.0079.

CATAGCAC: the “PBM E-score of 8-mer” value was found to be 0.306 ± 0.029.

Take GTTGCTCA: the “PBM E-score of 8-mer” value was 0.0245 ± 0.051.

GGTCGCAA: the “PBM E-score of 8-mer” value was determined as 0.205 ± 0.0044.

As to GCTTGTGA, the “PBM E-score of 8-mer” value was 0.187 ± 0.0082.

Turning to ATCAACGG, the “PBM E-score of 8-mer” value was -0.182 ± 0.042.

Turning to AGGACACG, the “PBM E-score of 8-mer” value was -0.0089 ± 0.017.

For the sequence AACACCGT, the “PBM E-score of 8-mer” value was 0.329 ± 0.0059.

CTTCAATC: the “PBM E-score of 8-mer” value came out at 0.0436 ± 0.043.

For AGAATCTA, the “PBM E-score of 8-mer” value was 0.151 ± 0.0012.

For the sequence AAACTCTC, the “PBM E-score of 8-mer” value was -0.00208 ± 0.031.

Consider AGCTGGGC, for which the “PBM E-score of 8-mer” value was -0.222 ± 0.056.

Take CATCAAAC: the “PBM E-score of 8-mer” value was -0.0906 ± 0.034.

In the case of CTTGTCAA, the “PBM E-score of 8-mer” value is 0.305 ± 0.034.

With ATCGCGCC, the “PBM E-score of 8-mer” value was found to be 0.368 ± 0.016.

With CGCGTGAA, the “PBM E-score of 8-mer” value worked out at 0.398 ± 0.033.

For the sequence CAGCGCTG, the “PBM E-score of 8-mer” value was 0.0573 ± 0.064.

Regarding CTGACACA, the “PBM E-score of 8-mer” value came to 0.344 ± 0.013.

In the case of CTCTTTTA, the “PBM E-score of 8-mer” value is 0.105 ± 0.092.

AGTGAGGG: the “PBM E-score of 8-mer” value was -0.0175 ± 0.1.

Take AGTGTTTG: the “PBM E-score of 8-mer” value was 0.275 ± 0.036.
